We go through 20 compounds from PubChem BioAssay (NCATS).

Assay [1] can be described thus: qHTS Validation Assay to Find Inhibitors of Chronic Active B-Cell Receptor Signaling (AID 485345; active = well fitted curve in the direction sought with a large enough effect in the main read-out, with a control signal flat, not every such curve was filed as active). The procedure, abridged: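 TMD8 ABC-DLBCL cells with dox-inducible green luciferase–IκBα fusion and red native luciferase; compounds 46 uM–3 nM, 4 h at 37C with doxycycline in 0.5% FBS IMDM. Green/red ratio normalized to basal and 10 uM MG-132.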
In assay [2] the target is Beta-2 adrenergic receptor (Homo sapiens) (UniProt P07550). Description: qHTS validation assay of beta-arrestin-biased ligands of beta2-adrenergic receptor (AID 485366). The procedure, abridged:
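Compound series up to 46 microM applied to beta2-AR/beta-arrestin Tango cells, 18 hr, 37 degrees C, 5% CO2. Read-out: tTA-driven luciferase luminescence, converted to %Activity; concentration-response curves assigned curve classes.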
In general terms: In qHTS, concentration-response curves come from the screen itself.

The nature of assay [3]: Quantitative high throughput screen for delayed death inhibitors of the malarial parasite plastid, 96 hour incubation (AID 488745). Note: nearly all actives have a fitted effect of over 70% in size. Note: potency is the fitted concentration of half-maximal effect. The procedure, abridged:
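Readout is firefly luciferase luminescence from an integrated reporter in P. falciparum; lower signal marks inhibited growth. Cultures at 2% hematocrit and 0.1% parasitemia were treated with compound across two generations (96 h, 37 C, 5% CO2).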

A short description of assay [4]: Quantitative high throughput screen for delayed death inhibitors of the malarial parasite plastid, 48 hour incubation (AID 488752). Note: nearly all actives have a fitted effect of over 65% in size. Note: potency is the fitted concentration of half-maximal effect. The procedure, abridged:
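First, compound was pinned into RPMI 1640 medium containing 0.5% Albumax. Next, reporter-parasite-infected erythrocytes were added to 2% hematocrit and 0.1% parasitemia. After 48 h at 37 C under 5% CO2, luciferase detection reagent was added and luminescence read.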

The target of assay [5] is Thioredoxin reductase 1, cytoplasmic (Rattus norvegicus) (UniProt O89049). Nature of the assay: qHTS Assay for Substrates of Mammalian Selenoprotein Thioredoxin Reductase 1 (TrxR1) (AID 488772).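 Note: series mostly up to about 57 µM; a drop in NADPH fluorescence below the no-compound background marks a TrxR1 substrate.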 The procedure, abridged:
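In this dual-purpose format, potential substrates are identified from the first fluorescence read after selenite addition, not from the 8-minute delta. Rat enzyme is preincubated with NADPH and then with compound at ~22 deg C.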

Assay [6] shares this target. Nature of the assay: qHTS Assay for Inhibitors of Mammalian Selenoprotein Thioredoxin Reductase 1 (TrxR1) (AID 488773). Note: nearly all actives have a fitted effect of over 40% in size. Note: potency is the fitted concentration of half-maximal effect. As to conditions: Potency: inhibition. The method in brief: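 Inhibition is scored from the loss of NADPH fluorescence between first and last reads of an 8-min kinetic run. Selenite (400 uM) was the substrate, added after 15 min compound preincubation at room temperature.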

In assay [7] the target is Flap endonuclease 1 (Homo sapiens) (UniProt P39748). Nature of the assay: qHTS Validation Assay for the Inhibitors of Human Flap endonuclease 1 (FEN1) (AID 488816). Note: potency is the fitted concentration of half-maximal effect. The procedure, abridged: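 Steps: add FEN1 (10 nM reagent) or buffer only; pin compounds; hold 15 min at room temperature; start with substrate, 50 nM final; read at 0 and 15 min; correct, normalize and fit a four-parameter Hill curve.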
Chain of Flap endonuclease 1 (Homo sapiens) (P39748 whole entry, looked up): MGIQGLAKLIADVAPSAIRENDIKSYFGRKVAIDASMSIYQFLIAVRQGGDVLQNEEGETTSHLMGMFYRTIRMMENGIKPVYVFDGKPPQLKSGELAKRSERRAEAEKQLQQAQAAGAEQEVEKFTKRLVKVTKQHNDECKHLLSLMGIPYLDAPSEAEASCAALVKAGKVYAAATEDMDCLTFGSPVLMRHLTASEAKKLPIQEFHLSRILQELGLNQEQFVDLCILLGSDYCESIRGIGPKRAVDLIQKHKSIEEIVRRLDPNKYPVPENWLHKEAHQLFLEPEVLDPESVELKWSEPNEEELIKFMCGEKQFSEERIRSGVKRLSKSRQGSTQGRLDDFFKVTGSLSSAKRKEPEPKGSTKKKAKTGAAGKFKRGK

Assay [8] addresses M-phase phosphoprotein 8 (Homo sapiens) (UniProt Q99549). Nature of the assay: qHTS Validation Assay for Inhibitors for MPP8 Chromodomain Interactions with Methylated Histone Tails (AID 488949). Note: nearly all actives have a fitted effect of over 55% in size. Note: potency is the fitted concentration of half-maximal effect. The procedure, abridged: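 Disruption of the preformed MPP8–trimethyl-H3K9 peptide complex (both 50 nM, 30 min, RT) is measured after 30 min compound exposure, using AlphaScreen proximity beads; aurintricarboxylic acid titration serves as plate control.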

Assay [9] deals with Chromobox protein homolog 1 (Homo sapiens) (UniProt P83916). Description: qHTS Validation Assay for Inhibitors of HP1-beta Chromodomain Interactions with Methylated Histone Tails (AID 488953). Note: nearly all actives have a fitted effect of over 50% in size. Note: potency is the fitted concentration of half-maximal effect. The method in brief:
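Disruption of preformed HP1-beta:H3K9me3 peptide complexes (both 50 nM, PBS pH 7.4 with 0.01% Tween-20) is measured by AlphaScreen after 30 min compound exposure at room temperature, using streptavidin donor and nickel chelate acceptor beads at 10 ug/mL final.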

The structures appear in SMILES notation. “And” between values parts separate entries of the source, which are not always exact repeats. Identical values can stand only once. Results filed as inconclusive are left out. The source made the active and inactive calls. Unless noted, calls come from the whole dose curve; as a rule, active = well fitted curve in the direction sought with a large enough effect; inconclusive = small, poorly fitted or top-dose-only effect, or another doubt; inactive = no such curve, though single readings can be large; an effect the other way counts as inactive or inconclusive.

Chain of Chromobox protein homolog 1 (Homo sapiens) (P83916 whole entry, looked up): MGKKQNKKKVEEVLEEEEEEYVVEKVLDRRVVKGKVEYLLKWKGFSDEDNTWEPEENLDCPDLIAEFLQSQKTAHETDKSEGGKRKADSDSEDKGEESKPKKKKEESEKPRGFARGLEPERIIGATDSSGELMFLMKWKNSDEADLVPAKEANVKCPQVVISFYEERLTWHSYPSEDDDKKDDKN
Chain of M-phase phosphoprotein 8 (Homo sapiens) (Q99549 whole entry, looked up): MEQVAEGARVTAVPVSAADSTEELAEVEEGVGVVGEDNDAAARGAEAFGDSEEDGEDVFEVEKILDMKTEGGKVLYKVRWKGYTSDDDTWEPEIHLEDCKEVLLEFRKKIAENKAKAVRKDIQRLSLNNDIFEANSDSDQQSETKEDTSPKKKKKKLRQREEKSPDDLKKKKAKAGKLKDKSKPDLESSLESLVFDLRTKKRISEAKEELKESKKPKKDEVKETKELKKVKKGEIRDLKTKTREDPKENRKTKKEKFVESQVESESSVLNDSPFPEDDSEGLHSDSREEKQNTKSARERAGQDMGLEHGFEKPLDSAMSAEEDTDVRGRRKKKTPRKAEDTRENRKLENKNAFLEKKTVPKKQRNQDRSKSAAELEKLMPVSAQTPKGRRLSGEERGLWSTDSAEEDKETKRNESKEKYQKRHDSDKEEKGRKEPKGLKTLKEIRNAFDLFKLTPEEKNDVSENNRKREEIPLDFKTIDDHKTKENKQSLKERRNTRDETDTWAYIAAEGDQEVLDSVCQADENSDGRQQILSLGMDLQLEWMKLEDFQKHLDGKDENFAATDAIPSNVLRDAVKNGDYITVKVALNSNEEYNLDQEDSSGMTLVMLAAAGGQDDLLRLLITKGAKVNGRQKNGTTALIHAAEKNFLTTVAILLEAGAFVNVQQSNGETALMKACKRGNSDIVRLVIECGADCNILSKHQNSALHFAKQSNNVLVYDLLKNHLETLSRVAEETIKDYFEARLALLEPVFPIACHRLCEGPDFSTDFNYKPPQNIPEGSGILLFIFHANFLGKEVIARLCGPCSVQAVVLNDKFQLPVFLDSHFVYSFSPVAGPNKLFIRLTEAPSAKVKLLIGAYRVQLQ
Chain of Thioredoxin reductase 1, cytoplasmic (Rattus norvegicus) (O89049 whole entry, looked up): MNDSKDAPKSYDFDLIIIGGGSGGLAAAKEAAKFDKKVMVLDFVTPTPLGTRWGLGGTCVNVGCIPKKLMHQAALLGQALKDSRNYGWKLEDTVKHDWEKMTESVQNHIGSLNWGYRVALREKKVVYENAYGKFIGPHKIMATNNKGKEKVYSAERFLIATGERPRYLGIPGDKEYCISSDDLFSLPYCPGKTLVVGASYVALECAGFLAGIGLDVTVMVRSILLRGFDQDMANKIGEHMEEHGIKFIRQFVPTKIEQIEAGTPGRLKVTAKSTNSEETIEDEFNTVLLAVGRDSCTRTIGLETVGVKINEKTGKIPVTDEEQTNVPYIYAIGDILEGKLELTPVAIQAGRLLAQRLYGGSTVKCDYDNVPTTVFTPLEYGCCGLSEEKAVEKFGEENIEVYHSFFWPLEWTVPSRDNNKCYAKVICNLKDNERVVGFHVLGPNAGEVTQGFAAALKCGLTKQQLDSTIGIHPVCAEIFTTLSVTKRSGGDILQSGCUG
Chain of Beta-2 adrenergic receptor (Homo sapiens) (P07550 whole entry, looked up): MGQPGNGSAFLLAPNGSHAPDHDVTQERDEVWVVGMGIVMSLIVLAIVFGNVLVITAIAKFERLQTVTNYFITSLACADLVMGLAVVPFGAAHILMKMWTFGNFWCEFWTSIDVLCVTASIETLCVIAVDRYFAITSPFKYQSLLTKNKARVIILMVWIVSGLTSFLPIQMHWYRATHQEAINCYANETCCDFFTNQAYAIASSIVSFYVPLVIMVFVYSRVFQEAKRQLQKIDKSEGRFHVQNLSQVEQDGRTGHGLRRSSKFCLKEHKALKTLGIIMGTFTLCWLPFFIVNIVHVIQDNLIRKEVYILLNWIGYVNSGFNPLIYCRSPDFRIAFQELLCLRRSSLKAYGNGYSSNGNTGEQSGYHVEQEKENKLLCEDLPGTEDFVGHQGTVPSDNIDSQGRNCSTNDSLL

As to `CCCCc1oc2ccccc2c1C(=O)c1cc(I)c(OCCN(CC)CC)c(I)c1`, the Potency result in assay [1], in assay [6], in [7] and in assay [8] was “inactive” in each case. In addition, the result in assay [2] and in assay [5] was inactive. In addition, the Potency in [3] was 8280 nM (active); in assay [4] it was 9280 nM (active).

`C[C@](N)(Cc1ccc(O)c(O)c1)C(=O)O`: the Potency result in [1], in assay [3] and in [4] was “inactive” throughout. The call in assay [2] and in assay [5] was inactive. The Potency in assay [6] was 3770 nM (active); in assay [7] it was 844 nM (active); in assay [8], 1.89 µM (active); in assay [9] it was 1890 nM (active).

Consider `NC12CC3CC(CC(C3)C1)C2`, for which the Potency entry in assay [1], in assay [3], in assay [4] and in [6] was “inactive” throughout. In addition, the compound was classed as inactive in [2] and in [5].

Turning to `COc1ccc2[nH]cc(CCNC(C)=O)c2c1`, the Potency result in assay [1], in [3], in assay [4], in assay [6], in assay [7] and in assay [8] was “inactive” throughout. Also, the compound was called inactive in [2] and in assay [5].

As to `CN1CCC(=C2c3ccccc3CC(=O)c3sccc32)CC1`, the Potency entry in [1], in assay [3], in assay [4], in assay [6], in assay [7] and in assay [8] was “inactive” throughout. Further, the compound was classed as inactive in assay [2] and in assay [5].

With `Clc1ccccc1C(c1ccccc1)(c1ccccc1)n1ccnc1`, the Potency result in assay [1], in assay [6] and in assay [7] was “inactive” each time. In addition, the result in [2] and in assay [5] was inactive. Moreover, the Potency in assay [3] is 1170 nM (active); in assay [4], 1040 nM (active).

On to `CN(C)CCOC(c1ccccc1)c1ccccc1`, for which the Potency entry in [1], in [3], in assay [4], in assay [6] and in assay [7] was “inactive” in each case. Also, the result in [2] and in assay [5] was inactive.

For the compound `Cc1ccc(C(=O)Nc2ccc(S(=O)(=O)O)c3cc(S(=O)(=O)O)cc(S(=O)(=O)O)c23)cc1NC(=O)c1cccc(NC(=O)Nc2cccc(C(=O)Nc3cc(C(=O)Nc4ccc(S(=O)(=O)O)c5cc(S(=O)(=O)O)cc(S(=O)(=O)O)c45)ccc3C)c2)c1`, the Potency result in [1], in assay [3], in assay [4] and in [6] was “inactive” throughout. Besides, the result in assay [2] and in assay [5] was inactive. For the same compound, the Potency in assay [7] was 336 nM (active); in assay [8] it was 8.91 µM (active) and 1.89 µM (active); in assay [9], 2000 nM (active).

`COc1ccc2c(c1)c(CC(=O)O)c(C)n2C(=O)c1ccc(Cl)cc1`: the Potency entry in [1], in assay [3], in [4], in assay [6] and in [7] was “inactive” in each case. The compound was classed as inactive in assay [2] and in assay [5].

Turning to `NCCS(=O)(=O)O`, the Potency entry in [1], in [3], in assay [4], in assay [6], in assay [7] and in assay [8] was “inactive” each time. Besides, the outcome in assay [2] and in [5] was inactive.

On to `CC(CCc1ccc(O)cc1)NCCc1ccc(O)c(O)c1` (stereo unspecified), for which the Potency entry in [1], in [6], in assay [7] and in [8] was “inactive” in each case. Moreover, the outcome in assay [2] and in assay [5] was inactive. The figures for the Potency in [3] and in assay [4] were 5860 nM (active) and 13100 nM (active), respectively.

As to `NCCc1cnc[nH]1`, the Potency entry in assay [1], in assay [3], in assay [4], in assay [6], in assay [7] and in assay [9] was “inactive” in each case. In addition, the outcome in assay [2] was inactive.

Take `CS(=O)(=O)Nc1ccc([N+](=O)[O-])cc1Oc1ccccc1`: the Potency result in [1], in assay [3], in assay [4], in assay [6] and in assay [8] was “inactive” in each case. Moreover, the compound was called inactive in assay [2] and in assay [5].

Turning to `CC(C)NCC(O)c1ccc(O)c(O)c1` (stereo unspecified), the Potency entry in [1], in [3], in [4] and in assay [7] was “inactive” each time. In addition, the call in assay [5] was inactive.

With `CC(C)Cc1ccc(C(C)C(=O)O)cc1` (stereo unspecified), the Potency result in assay [1], in [3], in assay [4], in assay [6], in assay [8] and in [9] was “inactive” in each case. The call in [2] and in assay [5] was inactive.

Take `CCN1CCCC1CNC(=O)c1cc(S(=O)(=O)CC)c(N)cc1OC` (stereo unspecified): the Potency entry in assay [1], in assay [6], in [7] and in [9] was “inactive” each time. Further, the call in [2] and in assay [5] was inactive.

Regarding `CC12CC3CC(C)(C1)CC(N)(C3)C2`, the Potency result in assay [1], in [3], in assay [4], in [6] and in assay [8] was “inactive” in each case. The result in assay [2] and in [5] was inactive.

With `CCOC(=O)c1ncn2c1CN(C)C(=O)c1cc(F)ccc1-2`, the Potency entry in [1], in assay [3], in [6] and in [8] was “inactive” throughout. The result in assay [2] was inactive.

For `CC(C)NCC(O)COc1ccc(CCOCC2CC2)cc1` (stereo unspecified), the Potency result in [1], in [4], in assay [6], in [7] and in assay [9] was “inactive” in each case. Besides, in assay [5], the outcome was inactive.

Regarding `CN1CCC(=C2c3ccccc3C=Cc3ccccc32)CC1`, the Potency entry in assay [1], in assay [6] and in [8] was “inactive” in each case. Besides, the call in [2] and in [5] was inactive.
